Our source for the outcome and AC50 values is PubChem BioAssay (EPA / NIEHS).

Records with an inconclusive call do not appear. The source made the active and inactive calls. The calls were made as follows: active = hit-call score of the fitted dose curve at least 0.9, where 1 is the maximum; inconclusive = response in the unintended direction; inactive = score below 0.9.

Assay [1] concerns the target rat Peripheral-type Benzodiazepine Receptor (PBR), Tspo (gene 24230) (UniProt P16257). Description: NVS_MP_rPBR: NovaScreen (NVS) Membrane Protein Assay for rat Peripheral-type Benzodiazepine Receptor (PBR) (AID 2283335). The procedure, abridged: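 Single-concentration duplicate screening at 25 uM preceded concentration-series retesting of actives. Binding of a specific radioligand to rat kidney membrane PBR was read by filtration radiodetection after 1 h, with plate-wise positive and negative controls.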

For assay [2], the target named is bovine Estrogen Receptor (ER), ESR1 (gene 407238) (UniProt P49884). Kind of assay: NVS_NR_bER: NovaScreen (NVS) Nuclear Receptor Binding Assay for bovine Estrogen Receptor (ER) (AID 2283345).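 Also: actives lower the bound radioligand count which means they displace the ER ligand.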 The procedure, abridged: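 Cell-free radioligand binding with bovine uterine membrane extracts, read 18 hours after dosing by scintillation counting. Loss of signal versus DMSO baseline indicates displacement. Primary screen run in duplicate at 25 uM, actives followed in concentration series.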

The target of assay [3] is chimpanzee Androgen Receptor (AR), AR (gene 747460) (UniProt O97775). Kind of assay: NVS_NR_cAR: NovaScreen (NVS) Nuclear Receptor Binding Assay for chimpanzee Androgen Receptor (AR) (AID 2283346).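 Also: radioligand displacement from AR measured by scintillation counting in a cell-free assay; a loss of bound radioligand signal versus DMSO counts as binding.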 A digest of the protocol: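 Cell-free competition binding with insect-cell (Sf9/Sf21) extracted chimpanzee AR; scintillation signal from lysate at 72 h. Screened in duplicate at 25 uM, then concentration-response for actives; fitting relative to DMSO.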

Assay [4] addresses Estrogen receptor (Homo sapiens) (UniProt P03372). Kind of assay: OT_ER_ERaERa_1440: Odyssey Thera (OT) 24-hour HEK293T Protein-Complementation Assay for Estrogen Receptor-alpha/-alpha Homodimer (AID 2283349).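 Also: hits raise fluorescence above DMSO for agonists and antagonists alike.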 A digest of the protocol: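 HEK293T, stable ERα LBD (aa 310-547) homodimer PCA; 24 h compound exposure; mean fluorescence intensity (nuclear for agonists, nuclear plus cytoplasmic for antagonists) vs vehicle; positive fitting direction, DMSO baseline.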

Assay [5] shares this target. Description: OT_ER_ERaERa_0480: Odyssey Thera (OT) 8-hour HEK293T Protein-Complementation Assay for Estrogen Receptor-alpha/-alpha Homodimer (AID 2283351).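 Also: rise in fluorescence from reassembled reporter fragments on ERα LBD homodimer in nucleus or whole cell.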 The procedure, abridged:
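Read-out: fluorescence intensity rise relative to DMSO, nuclear for agonists, nuclear plus cytoplasmic for antagonists. Construct is the ERα LBD (aa 310-547) homodimer fragment-complementation pair, stably expressed in HEK293T; exposure 8 h.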

Assay [6] has as its target T1, Estrogen receptor (Homo sapiens) + Estrogen receptor beta (Homo sapiens) (UniProt P03372+Q92731). Description: OT_ER_ERaERb_0480: Odyssey Thera (OT) 8-hour HEK293T Protein-Complementation Assay for Estrogen Receptor-alpha/-beta Heterodimer (AID 2283352). A digest of the protocol: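 Increase in mean fluorescence intensity, measured by laser scanning plate cytometry, reported ER-alpha/ER-beta LBD complementation in HEK293T cells after 8 h chemical exposure. DMSO served as baseline; basal signal is low, punctate and cytoplasmic.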

In assay [7] the target is T1, Estrogen receptor (Homo sapiens) + Estrogen receptor beta (Homo sapiens). Description: OT_ER_ERaERb_1440: Odyssey Thera (OT) 24-hour HEK293T Protein-Complementation Assay for Estrogen Receptor-alpha/-beta Homodimer (AID 2283356).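 Also: heteromer of ER alpha and ER beta binding domains; hits raise reporter fluorescence and both agonists and antagonists give an increase.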 The procedure, abridged: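 Heterodimerisation of ERα (aa 310-547) and ERβ (aa 263-489) ligand binding domains was tracked as fluorescence gain in stably transfected HEK293T cells following 24 h dosing, normalised to DMSO controls.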

Assay [8] addresses Estrogen receptor beta (Homo sapiens) (UniProt Q92731). Description: OT_ER_ERbERb_0480: Odyssey Thera (OT) 8-hour HEK293T Protein-Complementation Assay for Estrogen Receptor-beta/-beta Homodimer (AID 2283357).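 Also: active means signal gain over DMSO baseline.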 A digest of the protocol:
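ER-beta LBD homodimer PCA stably expressed in HEK293T; 8 h compound exposure, then formaldehyde fixation and Draq5 staining. Gain in nuclear/cytoplasmic fluorescence intensity versus DMSO vehicle, read on laser scanning cytometer.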

A further assay deals with NCBI gene 100848466. Description: NVS_NR_bPR: NovaScreen (NVS) Nuclear Receptor Binding Assay for bovine Progextron Receptor (PR) (AID 2283343). The procedure, abridged: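 Competitive radioligand binding with membranes from bovine uterus, scintillation read-out at 18 h post-dose. Compounds first tested in duplicate at 25 uM, then actives in concentration series; loss-of-signal relative to DMSO.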

In assay [9] the target is rat Mineralocorticoid Receptor (MR), Nr3c2 (gene 25672) (UniProt P22199). Kind of assay: NVS_NR_rMR: NovaScreen (NVS) Nuclear Receptor Binding Assay for rat Mineralocorticoid Receptor (MR) (AID 2283355). A digest of the protocol:
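Primary HTS ran in duplicate at a single 25 uM concentration, with concentration-series follow-up for actives. Receptor source: adrenalectomized rat brain supernatant, cell-free. Radioligand displacement read by scintillation at 24 h, relative to DMSO baseline.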

Assay [10] addresses Voltage-gated inwardly rectifying potassium channel KCNH2 (Homo sapiens) (UniProt Q12809). Kind of assay: NVS_IC_hKhERGCh: NovaScreen (NVS) Ion Channel Assay for human Potassium Channel ERG (KhERGCh) (AID 2283333). The procedure, abridged: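 Membranes from CHO cells expressing human ERG; displacement of radioligand measured by filtration and scintillation after 0.75 h. Single-concentration duplicate screen at 25 uM, then concentration-response for actives; DMSO baseline.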

For assay [11], the target named is human Constitutive Androstane Receptor (CAR), NR1I3 (gene 9970) (UniProt Q14994). Kind of assay: NVS_NR_hCAR_Antagonist: NovaScreen (NVS) Nuclear Receptor Binding Assay for human Constitutive Androstane Receptor Antagonism (CAR) (AID 2283344). The procedure, abridged:
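Single 25 uM duplicate primary screen, with concentration-series follow-up on actives. Cell-free binding format run in antagonist mode, TR-FRET signal taken 1 h post-dose; activity is signal loss relative to DMSO.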

The target of assay [12] is bovine Gamma-Aminobutyric Acid Type A Receptor Agonist (GABAR Agonist), GABRA1 (gene 780973) (UniProt P08219). Kind of assay: NVS_LGIC_bGABAR_Agonist: NovaScreen (NVS) Ligand-Gated Ion Channel Assay for bovine Gamma-Aminobutyric Acid Type A Receptor Agonist (GABAR Agonist) (AID 2283338). The procedure, abridged:
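Radioligand binding to bovine cerebellar membranes in agonist format, read by filter-based scintillation counting after 1 h. Primary screen in duplicate at 25 uM, with actives followed in concentration series. Gain of signal versus DMSO.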

The target in assay [13] is human Peroxisome Proliferator-activated Receptor alpha (PPARa), PPARA (gene 5465) (UniProt Q07869). Description: NVS_NR_hPPARa: NovaScreen (NVS) Nuclear Receptor Binding Assay for human Peroxisome Proliferator-activated Receptor alpha (PPARa) (AID 2283359).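 Also: activity means loss of TR-FRET signal versus DMSO baseline.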 A digest of the protocol: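 Loss of TR-FRET binding signal relative to DMSO was measured 1 h after chemical addition to extracted receptor protein. Chemicals were first tested in duplicate at 25 uM, and actives were followed up in concentration series.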

The target of assay [14] is Bile acid receptor (Homo sapiens) (UniProt Q96RI1). Description: NVS_NR_hFXR_Antagonist: NovaScreen (NVS) Nuclear Receptor Binding Assay for human Farnesoid X Receptor Antagonism (FXR) (AID 2283350). The procedure, abridged: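 Antagonist-format time-resolved FRET binding assay with extracted human receptor protein, read 1 hour after compound addition. Compounds first screened at 25 uM in duplicate, then actives tested in concentration series, with loss of signal relative to DMSO.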
Chain of Bile acid receptor (Homo sapiens) (Q96RI1 whole entry, looked up): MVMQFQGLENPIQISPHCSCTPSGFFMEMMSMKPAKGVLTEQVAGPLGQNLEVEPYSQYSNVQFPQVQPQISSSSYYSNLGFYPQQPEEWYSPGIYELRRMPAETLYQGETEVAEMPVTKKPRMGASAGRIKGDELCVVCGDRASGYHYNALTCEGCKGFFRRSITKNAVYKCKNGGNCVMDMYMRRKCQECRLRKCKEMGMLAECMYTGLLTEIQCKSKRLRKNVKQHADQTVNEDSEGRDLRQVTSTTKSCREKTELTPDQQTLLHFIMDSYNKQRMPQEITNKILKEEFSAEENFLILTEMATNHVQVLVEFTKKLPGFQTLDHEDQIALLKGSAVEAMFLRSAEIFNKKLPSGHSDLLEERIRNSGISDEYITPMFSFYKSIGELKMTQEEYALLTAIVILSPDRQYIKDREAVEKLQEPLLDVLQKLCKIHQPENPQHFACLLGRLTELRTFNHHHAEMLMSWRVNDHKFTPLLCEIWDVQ

Chain of rat Peripheral-type Benzodiazepine Receptor (PBR), Tspo (gene 24230) (P16257 whole entry, looked up): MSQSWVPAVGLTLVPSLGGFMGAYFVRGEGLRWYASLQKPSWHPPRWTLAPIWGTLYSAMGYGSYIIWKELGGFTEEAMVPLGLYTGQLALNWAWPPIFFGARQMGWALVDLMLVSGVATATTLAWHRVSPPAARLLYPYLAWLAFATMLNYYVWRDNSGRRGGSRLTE
Chain of Estrogen receptor beta (Homo sapiens) (Q92731 whole entry, looked up, the tested form may be a part): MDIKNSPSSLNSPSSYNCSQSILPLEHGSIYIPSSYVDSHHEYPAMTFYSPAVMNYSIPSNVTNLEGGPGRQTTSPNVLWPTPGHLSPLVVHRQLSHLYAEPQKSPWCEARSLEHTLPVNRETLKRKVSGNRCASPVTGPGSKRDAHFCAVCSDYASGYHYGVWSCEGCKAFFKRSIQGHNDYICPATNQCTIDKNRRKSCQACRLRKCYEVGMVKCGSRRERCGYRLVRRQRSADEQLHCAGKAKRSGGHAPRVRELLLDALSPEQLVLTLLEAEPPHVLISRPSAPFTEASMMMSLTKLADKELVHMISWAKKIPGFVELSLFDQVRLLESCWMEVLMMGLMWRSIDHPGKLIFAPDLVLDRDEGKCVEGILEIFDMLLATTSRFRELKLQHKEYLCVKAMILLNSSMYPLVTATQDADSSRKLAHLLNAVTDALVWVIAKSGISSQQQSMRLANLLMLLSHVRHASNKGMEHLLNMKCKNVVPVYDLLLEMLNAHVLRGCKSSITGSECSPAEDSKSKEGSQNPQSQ
Chain of bovine Estrogen Receptor (ER), ESR1 (gene 407238) (P49884 whole entry, looked up): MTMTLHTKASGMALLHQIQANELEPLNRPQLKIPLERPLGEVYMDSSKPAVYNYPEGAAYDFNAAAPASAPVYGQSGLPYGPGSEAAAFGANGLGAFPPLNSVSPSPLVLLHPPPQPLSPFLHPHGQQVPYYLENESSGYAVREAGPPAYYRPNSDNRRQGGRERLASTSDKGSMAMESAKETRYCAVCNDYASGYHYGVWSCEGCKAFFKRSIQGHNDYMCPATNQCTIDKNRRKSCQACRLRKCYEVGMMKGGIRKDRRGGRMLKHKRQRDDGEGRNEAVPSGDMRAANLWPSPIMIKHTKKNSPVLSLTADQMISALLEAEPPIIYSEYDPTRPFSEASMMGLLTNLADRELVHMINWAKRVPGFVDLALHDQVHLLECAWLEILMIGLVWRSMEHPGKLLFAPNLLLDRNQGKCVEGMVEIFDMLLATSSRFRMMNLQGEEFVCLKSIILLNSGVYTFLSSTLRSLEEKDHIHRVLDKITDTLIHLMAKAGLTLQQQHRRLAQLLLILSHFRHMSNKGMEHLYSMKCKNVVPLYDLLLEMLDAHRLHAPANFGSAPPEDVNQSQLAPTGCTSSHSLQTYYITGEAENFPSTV
Chain of human Peroxisome Proliferator-activated Receptor alpha (PPARa), PPARA (gene 5465) (Q07869 whole entry, looked up): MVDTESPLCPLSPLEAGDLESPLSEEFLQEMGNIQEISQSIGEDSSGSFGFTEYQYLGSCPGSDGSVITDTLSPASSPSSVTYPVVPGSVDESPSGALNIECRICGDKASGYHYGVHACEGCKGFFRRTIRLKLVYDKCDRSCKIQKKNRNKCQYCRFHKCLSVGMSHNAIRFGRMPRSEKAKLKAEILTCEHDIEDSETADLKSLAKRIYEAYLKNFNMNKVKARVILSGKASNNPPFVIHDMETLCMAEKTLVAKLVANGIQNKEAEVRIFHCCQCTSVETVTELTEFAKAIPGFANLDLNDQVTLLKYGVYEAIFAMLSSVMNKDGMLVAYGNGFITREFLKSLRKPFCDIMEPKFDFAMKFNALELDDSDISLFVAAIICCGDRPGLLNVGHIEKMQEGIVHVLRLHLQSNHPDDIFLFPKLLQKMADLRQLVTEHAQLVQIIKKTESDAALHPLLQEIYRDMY
Chain of Estrogen receptor (Homo sapiens) (P03372 whole entry, looked up, the tested form may be a part): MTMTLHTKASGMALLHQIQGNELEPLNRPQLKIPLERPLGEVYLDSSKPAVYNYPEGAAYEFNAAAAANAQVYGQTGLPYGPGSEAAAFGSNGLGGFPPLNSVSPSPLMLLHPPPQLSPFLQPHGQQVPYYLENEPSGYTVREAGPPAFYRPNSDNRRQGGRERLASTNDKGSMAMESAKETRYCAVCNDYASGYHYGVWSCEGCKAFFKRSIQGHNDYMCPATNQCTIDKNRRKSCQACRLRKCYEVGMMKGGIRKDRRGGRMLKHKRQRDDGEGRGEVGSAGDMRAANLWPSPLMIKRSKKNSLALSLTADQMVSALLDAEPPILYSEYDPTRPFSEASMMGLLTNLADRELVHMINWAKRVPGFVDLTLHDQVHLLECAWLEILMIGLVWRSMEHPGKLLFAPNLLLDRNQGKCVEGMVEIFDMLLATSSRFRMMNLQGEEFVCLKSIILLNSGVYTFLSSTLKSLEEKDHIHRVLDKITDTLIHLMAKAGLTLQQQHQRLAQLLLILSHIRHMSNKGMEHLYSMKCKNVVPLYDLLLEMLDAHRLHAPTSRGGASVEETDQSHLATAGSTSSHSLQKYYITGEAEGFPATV
T1 sequence (P03372 whole entry, looked up, the tested form may be a part): as above
T1 sequence (Q92731 whole entry, looked up, the tested form may be a part): as the sequence (Q92731 whole entry, looked up, the tested form may be a part) above
Chain of bovine Gamma-Aminobutyric Acid Type A Receptor Agonist (GABAR Agonist), GABRA1 (gene 780973) (P08219 whole entry, looked up): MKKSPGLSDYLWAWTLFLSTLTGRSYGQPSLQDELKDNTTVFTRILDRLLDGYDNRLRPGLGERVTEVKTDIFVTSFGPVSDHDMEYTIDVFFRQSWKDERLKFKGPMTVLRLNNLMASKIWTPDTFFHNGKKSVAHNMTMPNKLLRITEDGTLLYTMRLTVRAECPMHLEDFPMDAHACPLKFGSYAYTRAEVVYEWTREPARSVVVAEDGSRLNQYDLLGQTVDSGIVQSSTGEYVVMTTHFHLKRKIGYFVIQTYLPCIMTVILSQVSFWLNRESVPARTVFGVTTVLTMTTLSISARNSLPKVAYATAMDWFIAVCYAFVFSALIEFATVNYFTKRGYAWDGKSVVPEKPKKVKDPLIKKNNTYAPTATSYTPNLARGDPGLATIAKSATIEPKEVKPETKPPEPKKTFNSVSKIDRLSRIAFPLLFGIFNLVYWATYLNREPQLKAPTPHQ
Chain of chimpanzee Androgen Receptor (AR), AR (gene 747460) (O97775 whole entry, looked up): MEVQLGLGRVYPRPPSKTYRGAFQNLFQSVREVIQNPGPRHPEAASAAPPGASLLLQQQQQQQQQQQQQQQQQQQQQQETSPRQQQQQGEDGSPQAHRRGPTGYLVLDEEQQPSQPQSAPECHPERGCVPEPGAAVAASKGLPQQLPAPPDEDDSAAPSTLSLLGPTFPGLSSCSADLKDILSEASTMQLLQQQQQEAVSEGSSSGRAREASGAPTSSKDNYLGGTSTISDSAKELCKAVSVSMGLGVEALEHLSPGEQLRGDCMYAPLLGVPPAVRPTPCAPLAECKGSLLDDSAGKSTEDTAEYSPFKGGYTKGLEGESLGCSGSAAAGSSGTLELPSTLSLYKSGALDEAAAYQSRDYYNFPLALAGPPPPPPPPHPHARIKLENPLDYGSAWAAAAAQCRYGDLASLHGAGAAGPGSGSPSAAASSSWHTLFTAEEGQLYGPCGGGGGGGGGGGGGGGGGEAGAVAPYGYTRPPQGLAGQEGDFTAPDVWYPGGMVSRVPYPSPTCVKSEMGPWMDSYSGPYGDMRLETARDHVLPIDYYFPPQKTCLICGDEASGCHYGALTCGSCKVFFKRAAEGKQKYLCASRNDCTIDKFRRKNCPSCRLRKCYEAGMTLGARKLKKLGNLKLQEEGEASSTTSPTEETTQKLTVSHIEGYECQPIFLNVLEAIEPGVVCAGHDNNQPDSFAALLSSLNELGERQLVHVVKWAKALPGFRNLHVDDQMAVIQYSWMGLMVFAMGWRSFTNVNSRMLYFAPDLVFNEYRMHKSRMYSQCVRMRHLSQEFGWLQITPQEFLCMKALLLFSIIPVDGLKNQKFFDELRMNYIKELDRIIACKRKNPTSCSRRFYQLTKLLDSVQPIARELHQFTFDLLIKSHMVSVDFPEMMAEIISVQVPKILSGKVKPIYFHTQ
Chain of human Constitutive Androstane Receptor (CAR), NR1I3 (gene 9970) (Q14994 whole entry, looked up): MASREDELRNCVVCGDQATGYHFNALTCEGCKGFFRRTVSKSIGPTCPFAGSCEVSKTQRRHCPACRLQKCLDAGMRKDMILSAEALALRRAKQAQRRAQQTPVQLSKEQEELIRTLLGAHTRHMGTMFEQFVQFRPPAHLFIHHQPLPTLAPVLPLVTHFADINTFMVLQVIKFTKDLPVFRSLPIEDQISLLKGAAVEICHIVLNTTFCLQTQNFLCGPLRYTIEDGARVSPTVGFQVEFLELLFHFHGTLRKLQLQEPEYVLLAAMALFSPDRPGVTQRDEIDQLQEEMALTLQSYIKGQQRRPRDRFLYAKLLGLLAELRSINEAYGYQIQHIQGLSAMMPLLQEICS

Consider `Cc1cc(C)c(C(=O)P(=O)(c2ccccc2)c2ccccc2)c(C)c1`, for which the outcome in assay [1] was inactive.
`CCC(C)(C)c1ccc(O)cc1`: in [2], the call was inactive. In addition, the AC50 (in general, the concentration at which the activity in the assay is half-maximal) was 25 µM (active) in assay [3]; 14.9 µM (active) in [4]; 8.61 µM (active) in [5]; 2.68 µM (active) in [6]; 7.2 µM (active) in [7]; 2.41 µM (active) in assay [8].
Consider `OCC1CO1` (stereo unspecified), for which the call in [2], in assay [4] and in [5] was inactive.
With `CSC(C)(C)C=NO`, the outcome (in the assay on NCBI gene 100848466; in assay [4]; in assay [5]) was inactive. In addition, in assay [9], the AC50 is 4.44 µM (active).
In the case of `CCOP(=S)(OCC)SCn1nnc2ccccc2c1=O`, the AC50 in [1] was 9.51 µM (active).
As for `ClC(Cl)(Cl)c1ccccc1`, the call in assay [10], in [2], in assay [4], in [5], in assay [6] and in [7] was inactive. Besides, the compound was called inactive in assay [8].
In the case of `Nc1ccc2ccccc2c1`, the AC50 in assay [1] was 7.21 µM (active). Further, the compound was called inactive in assay [4], in assay [5], in assay [6], in [7] and in assay [8].
For the compound `CCCCc1ccc(O)cc1`, the result in assay [2] and in assay [3] was inactive. For the same compound, the half-maximal activity concentration (AC50) is 41.4 µM (active) in assay [4]; 19.7 µM (active) in assay [5]; 19.7 µM (active) in [6]; 31.4 µM (active) in assay [7]; 10.5 µM (active) in assay [8].
With `C=CC(=O)OCC(CC)(COC(=O)C=C)COC(=O)C=C`, the AC50 was 25 µM (active) in assay [1] and 42.2 µM (active) in assay [2].
With `CCCN(CCC)c1c([N+](=O)[O-])cc(C(C)C)cc1[N+](=O)[O-]`, the result in [11], in assay [2] and in [8] was inactive. For the same compound, the AC50 in assay [4] is 56.6 µM (active); in [5], 36.8 µM (active); in [6], 50 µM (active); in [7], 56.9 µM (active).
In the case of `Nc1cc2c3c(c1)C(c1ccccc1)=N[C@@H](NC(=O)c1cccnc1)C(=O)N3CC2`, the outcome in assay [12], in [4], in [5], in assay [7] and in assay [8] was inactive.
`O=P(Oc1ccccc1)(Oc1ccccc1)Oc1ccccc1`: the concentration at half-maximal activity (AC50) in assay [1] was 1.96 µM (active); in assay [4], 12.4 µM (active); in [5], 12.1 µM (active); in assay [6] it was 12.2 µM (active); in [7], 12.4 µM (active); in assay [8], 12.2 µM (active). Further, the result in [12] and in assay [13] was inactive.
As for `O=C(O)C(Cl)Cl`, the outcome in assay [12], in assay [4], in assay [5] and in assay [13] was inactive.
With `CCCCN(CCCC)SN(C)C(=O)Oc1cccc2c1OC(C)(C)C2`, the outcome (in the assay on NCBI gene 100848466; in [2]; in [4]; in [5]; in assay [6]; in [7]) was inactive. Besides, the outcome in assay [8] was inactive.
`CCCCN(CCCC)N=O`: the result in assay [12], in [4], in [14], in assay [6], in [7] and in assay [13] was inactive.
Turning to `Nc1ccc([N+](=O)[O-])cc1Cl`, in assay [1], the call was inactive.
